From PubChem BioAssay (NCATS) come the findings set out here.

Molecules are shown by their SMILES. Calls of active or inactive are those of the source. Calls come from the whole dose curve; as a rule, active = well fitted curve in the direction sought with a large enough effect; inconclusive = small, poorly fitted or top-dose-only effect, or effect the other way, or another doubt; inactive = no such curve, though single readings can be large or run the other way.

This assay is described as follows: qHTS for Inhibitors of Cell Surface uPA Generation: Validation Assay (AID 493164).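 Note: RAW 264.7 macrophage cells exposed to compound for 18 h.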 Conditions: mouse cells, plasminogen activation; series mostly up to 38.3 µM. The method in brief: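 ATP-Lite luminescence read-out: ATP remains high when uPA activity-dependent LF translocation into the cytoplasm is blocked. RAW 264.7 cells, 18 h compound exposure at 37 C; 7-point titration, 2.45 nM to 38.3 uM final.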
Background: Quantitative high-throughput screening tests each substance at several concentrations.
In the case of `CO/N=C(\C(=O)N[C@@H]1C(=O)N2C(C(=O)O)=C(CSc3nc(=O)c(O)nn3C)CSC12)c1csc(N)n1` (stereo partly specified), the result was inactive.

On to `Nc1ccc(-c2nc3ccc(-c4nc5ccc(N)cc5[nH]4)cc3[nH]2)cc1`, for which the call was inactive.

`CCC(=O)N1CCN(C(=O)c2ccccc2)CC1`: the compound was classed as inactive.

Regarding `Nc1ccc(N2C(=O)c3ccccc3C2=O)c(Cl)c1`, the compound was classed as inactive.

Regarding `NC(N)=N[C@@H](CCC(=O)O)C(=O)O`, the outcome was inactive.

In the case of `CC1CCN(CC[C@H]2CCCN2S(=O)(=O)c2cccc(O)c2)CC1`, the compound was called inactive.

Take `Cc1nc(N=Nc2ccc(S(=O)(=O)O)cc2S(=O)(=O)O)c(COP(=O)(O)O)c(C=O)c1O`: the result was inactive.

Take `CC(C)Cn1c(=O)n(C)c(=O)c2[nH]cnc21`: the compound was called inactive.

For `NCCCNCCCCNCCCN`, the compound was classed as inactive.

For `CCCCCCCCCC[Si](C)(C)CCC(=O)NC(Cc1ccc(C)cc1)c1ccccc1` (stereo unspecified), the compound was called inactive.

For `CNc1ncnc2c1ncn2[C@H]1C[C@H](OP(=O)(O)O)[C@@H](COP(=O)(O)O)O1`, the outcome was inactive.

For `NCCS(=O)O`, the compound was called inactive.

For the compound `N=C(N)SCCN`, the result was inactive.

Consider `NC1(C(=O)O)CC1`, for which the compound was called inactive.

`O=C(O)c1cc(=O)cc(C(=O)O)[nH]1`: the outcome was inactive.

Regarding `c1ccc(C2CN3CCSC3=N2)cc1` (stereo unspecified), the compound was classed as inactive.
